Experimental data as given in PubChem BioAssay (Tox21).
“And” between values parts separate entries of the source, which are not always exact repeats. Equal values may be shown once. Inconclusive results are not listed. The source made the active and inactive calls. Unless noted, calls follow the shape of the dose curve; as a rule, active = well fitted curve in the direction sought with a large enough effect in the repeat runs; inconclusive = weak or mixed curves; inactive = no such curve, though single readings can be large; an effect the other way counts as inactive or inconclusive.

Legend:
[1] = qHTS assay to identify small molecule agonists of the RXR signaling pathway - cell viability counter screen (AID 1159529);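 also: HEK 293T cells carrying an RXR-alpha UAS beta-lactamase reporter; series mostly up to about 77 µM; nearly all actives have a fitted effect of over 50% in size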
Method in brief: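 Counter screen: CellTiter-Glo luminescence. Cells: RXR-alpha-UAS-bla HEK 293T. Medium: 2% charcoal-stripped FBS. Treatment: 16 h, 37 C. Reagent incubation: 30 min, RT.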

[2] = qHTS assay to identify small molecule antagonists of the retinoid acid receptor (RAR) signaling pathway - cell viability counter screen (AID 1159551); also: nearly all actives have a fitted effect of over 35% in size
Method in brief: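 Following overnight attachment, C3RL4 reporter cells received DMSO-dissolved compounds and then retinol (1 uM final). Six hours later at 37 C, ATP content was measured by CellTiter-Glo luminescence.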

[3] = qHTS assay to identify small molecule antagonists of the retinoic acid receptor (RAR) signaling pathway (AID 1159552; also: nearly all actives have a fitted effect of over 50% in size)
Method in brief: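 Antagonism of retinol-induced RARE reporter activity was measured in C3RL4 cells. Exposure to compounds and 1 uM final retinol lasted 6 hr at 37 C, with luminescence as endpoint.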

[4] = qHTS assay to identify small molecule agonists of the retinoic acid receptor (RAR) signaling pathway (AID 1159553); also: potency is read from the fitted curve at half-maximal effect
Method in brief: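 Cell line C3RL4, RARE luciferase reporter. Treatment: compounds in DMSO, 6 hr, 37 C, 5% CO2, after overnight plating. Detection: luminescence, 30 min RT after reagent.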

[5] = qHTS assay to identify small molecule antagonists of the estrogen related receptor (ERR) signaling pathway from Tox21 library - cell viability counter screen (AID 1224834); also: nearly all actives have a fitted effect of over 30% in size
Method in brief: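 Viability readout (CellTiter-Fluor fluorescence, 30 min at 37 C) multiplexed with the ERR assay; cells treated 17.5 h at 37 C with compounds delivered in DMSO.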

[6] = biological target: Luciferin 4-monooxygenase (Photinus pyralis) (UniProt P08659); assay: qHTS assay to identify small molecule inhibitors of firefly luciferase (AID 1224835); also: nearly all actives have a fitted effect of over 25% in size; also: potency is read from the fitted curve at half-maximal effect
Chain of Luciferin 4-monooxygenase (Photinus pyralis) (P08659 whole entry, looked up): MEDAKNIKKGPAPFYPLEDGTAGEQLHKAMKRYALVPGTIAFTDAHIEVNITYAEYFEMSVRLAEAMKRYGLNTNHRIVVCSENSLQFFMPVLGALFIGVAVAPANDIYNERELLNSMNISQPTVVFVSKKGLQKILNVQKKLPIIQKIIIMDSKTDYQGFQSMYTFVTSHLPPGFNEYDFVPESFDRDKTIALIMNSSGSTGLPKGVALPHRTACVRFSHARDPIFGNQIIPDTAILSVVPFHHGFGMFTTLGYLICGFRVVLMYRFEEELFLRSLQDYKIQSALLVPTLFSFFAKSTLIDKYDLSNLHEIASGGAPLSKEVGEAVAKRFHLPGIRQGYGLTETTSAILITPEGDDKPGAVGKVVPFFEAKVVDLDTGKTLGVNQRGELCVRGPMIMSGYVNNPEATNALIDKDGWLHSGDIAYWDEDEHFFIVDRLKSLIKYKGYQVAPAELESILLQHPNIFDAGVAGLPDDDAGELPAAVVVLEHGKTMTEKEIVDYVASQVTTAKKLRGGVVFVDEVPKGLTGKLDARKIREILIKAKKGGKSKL
Method in brief: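 Biochemical qHTS: compounds run as interplate titrations against purified firefly enzyme, with D-luciferin and ATP each at its KM concentration. Light output recorded by CCD imaging.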

[7] = qHTS assay to identify small molecule agonists of the constitutive androstane receptor (CAR) signaling pathway - cell viability counter screen (AID 1224836); also: series mostly up to about 92 µM; nearly all actives have a fitted effect of over 45% in size
Method in brief: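 Double-stable HepG2 hepatoma cells (hCAR plus CYP2B6-2.2kb) are treated for 23 h at 37 C with test compounds in 15-point concentration series. PK11195 at 0.75 uM final is co-added. Cell viability is quantified by CellTiter-Fluor.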

[8] = biological target: Nuclear receptor subfamily 1 group I member 3 (Homo sapiens) (UniProt Q14994); assay: qHTS assay to identify small molecule antagonists of the constitutive androstane receptor (CAR) signaling pathway (AID 1224838);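 also: HepG2 cells stably expressing hCAR with CYP2B6 luciferase reporter stimulated by CITCO; nearly all actives have a fitted effect of over 40% in size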
Chain of Nuclear receptor subfamily 1 group I member 3 (Homo sapiens) (Q14994 whole entry, looked up): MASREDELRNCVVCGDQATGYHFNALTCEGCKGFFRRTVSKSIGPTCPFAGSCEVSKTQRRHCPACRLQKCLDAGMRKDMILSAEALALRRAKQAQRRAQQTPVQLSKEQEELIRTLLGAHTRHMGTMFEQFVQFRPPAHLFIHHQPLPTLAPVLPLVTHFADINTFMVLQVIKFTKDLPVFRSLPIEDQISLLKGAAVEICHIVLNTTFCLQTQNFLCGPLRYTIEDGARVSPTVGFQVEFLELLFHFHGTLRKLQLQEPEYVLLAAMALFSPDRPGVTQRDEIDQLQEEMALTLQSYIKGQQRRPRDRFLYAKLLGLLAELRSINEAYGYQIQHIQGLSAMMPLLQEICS
Method in brief: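 Quantitative HTS in double-stable HepG2-CYP2B6-hCAR cells. After 4 h plating, cells get compound (15 concentrations) and CITCO at 50 nM final, incubate 24 h at 37 C, then ONE-Glo luminescence is read.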

[9] = biological target: Nuclear receptor subfamily 1 group I member 3 (Homo sapiens) (UniProt Q14994); assay: qHTS assay to identify small molecule agonists of the constitutive androstane receptor (CAR) signaling pathway (AID 1224839); also: nearly all actives have a fitted effect of over 15% in size; also: potency is read from the fitted curve at half-maximal effect
Method in brief: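 Readout: firefly luciferase luminescence via ONE-Glo. System: HepG2 double-stable for hCAR and CYP2B6-2.2kb. Conditions: 15-point compound titration, PK11195 at 0.75 uM final, 24 h incubation.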

[10] = qHTS assay to identify small molecule antagonists of the estrogen related receptor (ERR) signaling pathway - cell viability counter screen (AID 1224818);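 also: series mostly up to about 46 µM; viability measured after 17.5 h of compound exposure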
Method in brief: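 Here, ERR cells are plated at 2,000 cells per well, allowed 6 h to attach, and treated with compounds in DMSO for 17.5 h at 37 C. CellTiter-Fluor is then added and fluorescence read after 30 min.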

[11] = qHTS assay to identify small molecule antagonists of the estrogen related receptor signaling pathway with the pleiotropic PPARgamma coactivator (PGC) cell viability counter screen (AID 1224822;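 also: series mostly up to about 46 µM; viability read after 17.5 h compound exposure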)
Method in brief: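 qHTS format, DMSO compound stocks pin-transferred onto PGC/ERR cells 6 h after plating; 17.5 h exposure at 37 C, then CellTiter-Fluor fluorescence.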

[12] = qHTS assay to identify small molecule antagonists of the constitutive androstane receptor (CAR) signaling pathway - cell viability counter screen (AID 1224837); also: series mostly up to about 92 µM; nearly all actives have a fitted effect of over 45% in size
Method in brief: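 Fluorescence from CellTiter-Fluor served as the viability signal. Human hepatoma HepG2 cells stably bearing hCAR and CYP2B6-2.2kb received compound plus CITCO (50 nM final) for 23 hr.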

[13] = qHTS assay to identify small molecule antagonists of the estrogen related receptor signaling pathway with the pleiotropic PPARgamma coactivator (PGC) from Tox21 10K library - cell viability counter screen (AID 1224840; active = well fitted cell-killing curve with a large enough effect in the repeat runs, not every such curve was filed as active; also: nearly all actives have a fitted effect of over 40% in size)
Method in brief: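 Compounds in DMSO, alongside positive and negative controls, were pinned onto PGC/ERR cells (2,000 per well). Exposure lasted 17.5 hours at 37 C, followed by a 30-minute CellTiter-Fluor incubation and fluorescence reading.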

[14] = biological target: Retinoic acid receptor RXR-alpha (Homo sapiens) (UniProt P19793); assay: qHTS assay to identify small molecule agonists of the RXR signaling pathway (AID 1159527; calls by dose curve; also: nearly all actives have a fitted effect of over 35% in size)
Chain of Retinoic acid receptor RXR-alpha (Homo sapiens) (P19793 whole entry, looked up): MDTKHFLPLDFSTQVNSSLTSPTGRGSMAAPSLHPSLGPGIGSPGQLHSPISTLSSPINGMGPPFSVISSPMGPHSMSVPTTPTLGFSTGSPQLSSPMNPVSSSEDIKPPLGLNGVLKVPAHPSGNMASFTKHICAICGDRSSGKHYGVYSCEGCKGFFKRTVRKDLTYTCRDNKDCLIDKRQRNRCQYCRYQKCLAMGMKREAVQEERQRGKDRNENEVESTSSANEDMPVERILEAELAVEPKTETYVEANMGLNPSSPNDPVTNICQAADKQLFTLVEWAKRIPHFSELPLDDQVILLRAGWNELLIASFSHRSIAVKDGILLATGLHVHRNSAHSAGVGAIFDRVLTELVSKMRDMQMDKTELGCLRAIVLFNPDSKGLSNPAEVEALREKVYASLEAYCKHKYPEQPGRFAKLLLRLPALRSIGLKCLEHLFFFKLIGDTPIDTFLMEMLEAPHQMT
Method in brief: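 Compounds in DMSO were added to RXR-alpha-UAS-bla HEK 293T cells kept in 2% charcoal-stripped serum, and incubated 16 hr at 37 C with 5% CO2. Reporter signal came from a 2 hr B/G FRET substrate step.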

[15] = qHTS assay to identify small molecule antagonists of the estrogen related receptor signaling pathway with the pleiotropic PPARgamma coactivator (PGC) from Tox21 10K library (AID 1224841; call rule not given here; also: series mostly up to about 92 µM; actives are mostly falling curves and most rising ones were filed inactive; nearly all actives have a fitted effect of over 50% in size)
Method in brief: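 Compound exposure ran 18 hours at 37 C in PGC/ERR cells (2,000/well) that had first rested 6 hours in a 37 C/5% CO2 incubator. Luciferase activity was then detected with One-Glo after a 30-minute room-temperature step.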

[16] = qHTS assay to identify small molecule agonists of the estrogen related receptor signaling pathway with the pleiotropic PPARgamma coactivator (PGC) from Tox21 10K library (AID 1224842); also: nearly all actives have a fitted effect of over 15% in size
Method in brief: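 PGC/ERR reporter cell line, 2,000 cells per well, incubated 6 h at 37 C before 23 nL compound in DMSO was added. After 18 h at 37 C, One-Glo luminescence read following 30 min at room temperature.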

Measured: Potency

CO[Si](CCCOCC1CO1)(OC)OC (configuration not stated)
inactive: [1] | [2] | [3] | [4] | [5] | [6] | [7] | [8] | [9]

O=c1cc(-c2ccccc2)oc2ccccc12
active: [4] 3.44 µM and 858 nM | [6] 7.97 µM and 12.6 µM | [9] 27.3 µM and 21.6 µM
not listed: [8] | [14] | [15] | [16]
inactive: all other assays above

Nc1c[n+](N2CCOCC2)no1
not listed: [4] | [10] | [11] | [13]
inactive: all other assays above

C=COCC1CCC(CO)CC1 (configuration not stated)
not listed: [4] | [5] | [9] | [10] | [11]
inactive: all other assays above

CC(C)(C)c1ccc(O)c(O)c1
inactive: [1] | [10] | [11] | [7] | [12] | [8]
active: [6] 32.8 µM and 22.4 µM | [9] 63.2 µM and 24.3 µM

NC(=O)COCCN1CCN(C(c2ccccc2)c2ccc(Cl)cc2)CC1 (configuration not stated)
inactive: [14] | [1] | [2] | [3] | [6] | [7] | [12] | [8] | [16]

COc1ccc2c(c1)CCCC2=O
not listed: [4] | [10] | [11] | [15]
inactive: all other assays above

CN1CCCC1
inactive: [14] | [1] | [2] | [3] | [6] | [7] | [12] | [8] | [16]
